Measurements published in PubChem BioAssay.
Activity calls are given as the source filed them.

Assays:
[1] = system: Plasmodium falciparum Sir2 (PF13_0152, Sir2A); experiment: Plasmodium falciparum Sir2A binding compounds – biochemical, small-molecule microarray, 635 nm fluorescence, primary screen (AID 1098); conditions: fluorescence 635 nm, higher = more signal;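 further: score merges spot fluorescence intensity with its signal-to-noise ratio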
[2] = probe aDKK1 binding to arrayed compounds – biochemical, biotinylated probe, 635/667 nm fluorescence, primary screen (AID 1099); conditions: small-molecule microarray, higher = more signal;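 further: score merges 667nm spot fluorescence with signal to noise across triplicate slides; reference of the scale not given here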
[3] = probe aCHRDL2 binding to arrayed compounds – biochemical, biotinylated probe, 635/667 nm fluorescence, primary screen (AID 1100); conditions: small-molecule microarray, higher = more signal
[4] = change in splice reporter luminescence, either direction, cell-based, HEK293, spliceosome inhibition project, primary screen (AID 1101); conditions: HEK293 splicing luciferase reporter, 24 h, higher = more signal, called active from +8 up or from −8 down;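 further: HEK293 cells carrying a splicing-competent luciferase reporter gene; test concentration not given here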
[5] = target: Fibroblast growth factor 10 (Homo sapiens) (UniProt O15520); experiment: compounds binding fibroblast growth factor 10 – biochemical, small-molecule microarray, 635 nm fluorescence, primary screen (AID 1102); conditions: FGF10 binding, fluorescence 635 nm, higher = more signal
[6] = system: glycogen synthase kinase-3 (GSK3A per assay name; protocol says GSK3B); experiment: compounds binding glycogen synthase kinase-3 – biochemical, small-molecule microarray, 635 nm fluorescence, GSK3A, primary screen (AID 1103); conditions: fluorescence 635 nm, higher = more signal; further: the record names both GSK3A and GSK3B
[7] = target: Epidermal growth factor receptor (Homo sapiens) (UniProt P00533); experiment: compounds binding epidermal growth factor receptor – biochemical, small-molecule microarray, 635 nm fluorescence, primary screen (AID 1104); conditions: EGFR binding, higher = more signal;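 further: score merges 667 nm emission intensity with spot signal to noise over triplicate slides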
[8] = target: Follistatin-related protein 3 (Homo sapiens) (UniProt O95633); experiment: compounds binding follistatin-related protein 3 – biochemical, small-molecule microarray, 635 nm fluorescence, primary screen (AID 1105); conditions: FSTL3 binding, higher = more signal;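 further: score merges emission near 667 nm and signal to noise per printed spot across three slides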
[9] = target: Dickkopf-related protein 1 (Homo sapiens) (UniProt O94907); experiment: small molecules binding DKK1 protein – biochemical, small-molecule microarray, 635 nm fluorescence scan, primary screen (AID 1106); conditions: higher = more signal;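 further: score merges emission near 667 nm with signal to noise over three replicate slides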
[10] = system: Inhibin beta A chain (activin A); experiment: small molecules binding activin A – biochemical, small-molecule microarray, 635 nm fluorescence scan, primary screen (AID 1107); conditions: INHBA, higher = more signal;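 further: mouse activin A protein probed at 4.33 µg/mL on printed slides; score merges bound-protein fluorescence near 667 nm with spot signal-to-noise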

Follistatin-related protein 3 (Homo sapiens), sequence (O95633 whole entry, looked up): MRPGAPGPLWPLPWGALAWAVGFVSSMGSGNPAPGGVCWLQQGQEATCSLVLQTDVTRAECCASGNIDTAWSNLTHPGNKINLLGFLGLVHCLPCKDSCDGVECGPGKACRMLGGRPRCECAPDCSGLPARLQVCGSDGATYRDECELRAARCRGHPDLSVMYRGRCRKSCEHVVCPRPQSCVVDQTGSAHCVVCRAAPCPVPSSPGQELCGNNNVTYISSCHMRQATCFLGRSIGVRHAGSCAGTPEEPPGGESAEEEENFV
Dickkopf-related protein 1 (Homo sapiens), sequence (O94907 whole entry, looked up): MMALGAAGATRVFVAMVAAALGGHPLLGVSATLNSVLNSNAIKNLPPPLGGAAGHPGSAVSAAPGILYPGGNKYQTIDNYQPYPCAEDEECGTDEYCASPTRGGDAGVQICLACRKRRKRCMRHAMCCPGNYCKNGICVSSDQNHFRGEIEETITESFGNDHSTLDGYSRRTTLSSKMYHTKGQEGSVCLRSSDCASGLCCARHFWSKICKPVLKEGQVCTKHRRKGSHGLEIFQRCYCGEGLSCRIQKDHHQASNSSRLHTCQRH
Fibroblast growth factor 10 (Homo sapiens), sequence (O15520 whole entry, looked up): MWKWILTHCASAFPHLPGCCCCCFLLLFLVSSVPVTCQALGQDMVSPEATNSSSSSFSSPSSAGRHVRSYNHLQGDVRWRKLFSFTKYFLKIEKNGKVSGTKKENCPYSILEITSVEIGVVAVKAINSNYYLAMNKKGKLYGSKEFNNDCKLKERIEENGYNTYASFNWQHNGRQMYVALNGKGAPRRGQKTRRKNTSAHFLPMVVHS
Epidermal growth factor receptor (Homo sapiens), sequence (P00533 whole entry, looked up): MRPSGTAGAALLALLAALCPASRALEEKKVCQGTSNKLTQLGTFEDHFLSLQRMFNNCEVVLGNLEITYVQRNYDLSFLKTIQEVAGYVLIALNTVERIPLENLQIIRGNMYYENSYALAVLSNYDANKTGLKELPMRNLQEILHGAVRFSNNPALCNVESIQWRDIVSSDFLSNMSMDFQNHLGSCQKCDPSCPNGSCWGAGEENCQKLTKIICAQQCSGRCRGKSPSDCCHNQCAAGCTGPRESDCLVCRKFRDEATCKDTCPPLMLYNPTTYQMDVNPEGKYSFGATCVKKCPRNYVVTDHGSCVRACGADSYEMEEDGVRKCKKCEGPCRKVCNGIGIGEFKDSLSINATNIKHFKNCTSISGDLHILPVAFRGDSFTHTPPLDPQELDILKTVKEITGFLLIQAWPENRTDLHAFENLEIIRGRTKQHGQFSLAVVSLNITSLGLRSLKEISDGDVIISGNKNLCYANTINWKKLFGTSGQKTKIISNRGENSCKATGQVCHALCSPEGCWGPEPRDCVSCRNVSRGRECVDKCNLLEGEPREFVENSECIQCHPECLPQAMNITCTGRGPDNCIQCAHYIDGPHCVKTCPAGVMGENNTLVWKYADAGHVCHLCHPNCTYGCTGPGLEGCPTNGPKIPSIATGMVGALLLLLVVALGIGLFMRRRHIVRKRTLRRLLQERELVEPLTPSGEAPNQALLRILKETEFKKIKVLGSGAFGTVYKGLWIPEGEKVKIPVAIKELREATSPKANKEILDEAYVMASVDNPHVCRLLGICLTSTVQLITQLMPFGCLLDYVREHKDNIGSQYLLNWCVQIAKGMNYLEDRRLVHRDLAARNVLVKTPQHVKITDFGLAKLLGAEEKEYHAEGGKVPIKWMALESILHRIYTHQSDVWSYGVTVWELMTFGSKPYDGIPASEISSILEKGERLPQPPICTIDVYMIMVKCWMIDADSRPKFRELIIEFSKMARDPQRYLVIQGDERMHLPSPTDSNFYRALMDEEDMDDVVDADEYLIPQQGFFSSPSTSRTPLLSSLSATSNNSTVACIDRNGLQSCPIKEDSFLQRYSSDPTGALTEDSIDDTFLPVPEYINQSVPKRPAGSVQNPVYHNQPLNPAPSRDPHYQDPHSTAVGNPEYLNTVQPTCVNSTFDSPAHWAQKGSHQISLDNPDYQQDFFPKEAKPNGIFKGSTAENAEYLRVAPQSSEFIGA

| Structure (SMILES) | composite z-score [1] | composite z-score [2] | composite z-score [3] | z-score [4] | composite z-score [5] | composite z-score [6] | composite z-score [7] | composite z-score [8] | composite z-score [9] | composite z-score [10] |
| --- | --- | --- | --- | --- | --- | --- | --- | --- | --- | --- |
| O=c1cccc(-c2ccc([N+](=O)[O-])cc2)o1 | -0.632 | -0.0855 | -0.512 | -1.49 (inactive) | 0.274 | 0.959 | 0.574 | 0.534 | 0.0662 | 1.22 |
| COC(=O)[C@@]1(Cc2ccccc2)[C@H]2c3cc(C(=O)N4CCCC4)n(CCc4ccccn4)c3C[C@H]2CN1C(=O)c1ccccc1 | 1.04 | 0.897 | 1.02 | -2.09 (inactive) | 0.874 | 1.14 | 0.142 | 0.921 | -0.37 | 1.11 |
| CC[C@@H]1C=C(C(=O)O)[C@H](c2ccc(C#N)cc2)N1S(=O)(=O)c1ccc(C)cc1 | 1.1 | 0.313 | 0.863 | 0.552 (inactive) | 0.396 | 0.39 | -0.967 | -0.406 | -1.22 | 0.264 |
| CCOC(=O)C[C@H]1[C@H](OC(=O)c2ccc(C(=O)c3ccccc3)cc2)[C@@H](NC(=O)c2ccc3ccccc3n2)c2cc(OCCCO)ccc2N1C(=O)Cc1ccc(OC)cc1 | -0.318 | 0.57 | -0.385 | 0.187 (inactive) | 0.0466 | 0.354 | 0.196 | 0.346 | 0.239 | 0.188 |
| [N-]=[N+]=Nc1ccccc1[C@@H]1OC(c2ccc(OCCCO)cc2)=N[C@]1(Cc1ccccc1)C(=O)N1CCCCC1 | 1.16 | 0.374 | 0.711 | 0.745 (inactive) | 1.43 | 0.769 | 0.332 | 1.07 | -0.0165 | 0.441 |
| Cn1cccc1C(O)C1C=CC2C(=O)N(c3ccccc3)C(=O)C2N1Nc1ccccc1 (stereo not given) | 1.19 | 0.966 | 1.04 | -0.441 (inactive) | 1.3 | 1.27 | 0.671 | 1.41 | 0.456 | 0.865 |
| CC(C)C(CO)N1C(=O)[C@@H]2[C@H]3C(=O)OCC=C[C@H]3OC23C=CCN(c2ccc(Cl)cc2)C(=O)[C@@H]13 (stereo not given in full) | -1.14 | -0.0517 | -0.0455 | 0.121 (inactive) | -0.739 | -0.889 | -0.627 | -0.93 | -0.865 | 0.653 |
| CO[C@H]1O[C@H](CO)[C@@H](OC(=O)Nc2ccccc2)[C@H](OC(=O)c2cc3ccccc3[nH]2)[C@H]1OC(=O)c1cc2ccccc2[nH]1 | 0.494 | 0.576 | 0.759 | -0.447 (inactive) | 1.35 | 0.126 | -0.551 | 0.306 | 0.201 | 0.9 |
| C=C(/C(=C/C[C@H](OC(=O)c1ccncc1)c1ccc(CO)o1)c1cnc2ccccc2c1)C(C)C | 0.614 | -0.173 | -0.304 | 0.984 (inactive) | 1.41 | 1.16 | 0.932 | 1.46 | 0.791 | 1.81 |
| CC(=O)NCCCC[C@@H]1NC(=O)[C@@H]2C[C@H](C(=O)NCCCCCN)[C@H](c3cccc(OCCO)c3)N2C1=O | 1.05 | 0.681 | 0.0358 | -1.29 (inactive) | 1.24 | 0.533 | 0.504 | 1.33 | 0.823 | 0.488 |
| CN(C)C(=O)[C@]1(CCC(=O)OC(C)(C)C)N=C(c2ccc(OCCCO)cc2)O[C@@H]1c1ccccc1CN=[N+]=[N-] | 1.45 | -0.594 | 1.08 | -0.561 (inactive) | 0.518 | 0.7 | 0.195 | 0.47 | -0.396 | 0.418 |
| CCCCN1CC=CC23O[C@@H]4/C=C\CCCOC(=O)C4[C@H]2C(=O)N(CCO)[C@@H]3C1=O (stereo not given in full) | 1.77 | -0.356 | 0.644 | -0.817 (inactive) | -1.29 | -0.782 | -1.26 | -1.38 | -1.58 | -0.677 |
| COc1ccc([Si](C)(C)[C@H]2[C@H](CC(=O)N3CCC[C@H]3CO)O[C@@]3(C(=O)N(Cc4ccc(N5CCOC5=O)cc4)c4ccccc43)[C@@H]2C)cc1 | 1.08 | -0.214 | -0.246 | 0.467 (inactive) | 1.22 | 1.14 | 0.737 | 1.06 | 0.672 | 0.378 |
| CCCC=C(CCC)[C@@H](NS(=O)(=O)CC12CCC(CC1=O)C2(C)C)c1ccc(C(=O)OC)cc1 (stereo not given in full) | 0.765 | 0.615 | 0.143 | -0.422 (inactive) | 0.5 | 0.233 | 0.273 | 0.337 | 0.336 | -0.0344 |
| COc1cc2c(cc1O)C(c1ccc(CN3CCCC3)cc1)N(Cc1cc3c(cc1Br)OCO3)CC2 (stereo not given) | -0.115 | -0.106 | -0.097 | 0.373 (inactive) | 0.41 | -0.237 | -0.186 | 0.583 | -0.367 | 0.992 |
| O=C1OCCC=C[C@H]2OC34C=CCN(Cn5nnc6ccccc65)C(=O)[C@H]3N(CCCO)C(=O)[C@@H]4C12 (stereo not given in full) | -0.783 | -0.264 | 0.0963 | -1.05 (inactive) | -0.583 | -0.789 | -0.72 | -1.46 | -0.454 | 0.148 |
| CCOC(=O)C1=C[C@@H](C(C)C)N(S(=O)(=O)c2ccc(C)cc2)[C@H]1c1ccc(C(F)(F)F)cc1 | 0.794 | 0.374 | 0.703 | 0.317 (inactive) | 0.896 | 0.898 | 0.593 | 1.39 | 0.441 | 0.372 |
